Laboratory results as given in publication PMC4336329 (PLoS ONE, 2015).
In all, about 310,000 compounds went through this assay and about 2,200 (0.71%) showed an effect of 50% or more. The effect is printed as a negative number. The entries come from a sample that favours strong results as a whole.

What follows are molecules tested against human ether-à-go-go-related gene (hERG) potassium channel (human, UniProt Q12809) (assay: primary screen, population patch clamp on CHO cells stably expressing hERG; higher = less effect of the substance).
human ether-à-go-go-related gene (hERG) potassium channel, sequence (Q12809 whole entry, looked up): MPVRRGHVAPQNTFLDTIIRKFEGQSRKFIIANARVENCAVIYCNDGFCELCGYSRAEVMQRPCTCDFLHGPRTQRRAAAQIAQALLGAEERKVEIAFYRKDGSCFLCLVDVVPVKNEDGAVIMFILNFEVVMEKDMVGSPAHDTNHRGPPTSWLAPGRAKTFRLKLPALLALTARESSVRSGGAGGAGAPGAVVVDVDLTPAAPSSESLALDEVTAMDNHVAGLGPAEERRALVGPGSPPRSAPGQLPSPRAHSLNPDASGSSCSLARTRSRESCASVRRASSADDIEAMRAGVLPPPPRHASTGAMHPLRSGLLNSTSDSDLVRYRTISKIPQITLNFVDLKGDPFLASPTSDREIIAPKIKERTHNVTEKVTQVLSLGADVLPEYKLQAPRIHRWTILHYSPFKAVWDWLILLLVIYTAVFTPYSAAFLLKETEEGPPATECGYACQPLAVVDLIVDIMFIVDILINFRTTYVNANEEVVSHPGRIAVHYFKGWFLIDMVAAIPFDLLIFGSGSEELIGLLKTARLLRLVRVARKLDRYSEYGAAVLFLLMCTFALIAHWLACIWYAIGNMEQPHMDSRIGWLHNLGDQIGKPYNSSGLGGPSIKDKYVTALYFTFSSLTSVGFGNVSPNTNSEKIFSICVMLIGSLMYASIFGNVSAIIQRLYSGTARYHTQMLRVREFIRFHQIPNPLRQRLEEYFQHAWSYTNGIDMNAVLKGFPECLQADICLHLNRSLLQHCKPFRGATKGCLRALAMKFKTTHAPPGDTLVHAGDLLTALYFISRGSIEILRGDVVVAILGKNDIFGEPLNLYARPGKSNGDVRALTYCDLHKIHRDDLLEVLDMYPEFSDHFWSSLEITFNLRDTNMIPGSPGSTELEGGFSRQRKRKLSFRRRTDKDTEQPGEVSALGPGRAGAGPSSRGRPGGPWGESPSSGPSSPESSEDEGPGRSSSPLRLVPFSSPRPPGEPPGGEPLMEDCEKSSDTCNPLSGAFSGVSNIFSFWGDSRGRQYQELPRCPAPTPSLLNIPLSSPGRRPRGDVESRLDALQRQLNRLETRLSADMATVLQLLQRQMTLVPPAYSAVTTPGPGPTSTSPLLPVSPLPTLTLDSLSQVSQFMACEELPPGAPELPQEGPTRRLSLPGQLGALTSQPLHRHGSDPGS

| SMILES | hERG current change (%, negative = inhibition) at 1uM [%] |
| --- | --- |
| CN1CCN(C(=O)c2cnn(-c3ccccc3)c2NC(=O)c2ccccc2Br)CC1 | 15.2 |
| COc1cc(OC)cc(C(=O)N2CCN(C3CCCCC3)CC2)c1.O=C(O)C(=O)O | -2.01 |
| COc1ccc(-n2c(Cc3cccn3C)nnc2SCC(=O)Nc2ccccc2OC)cc1 | -4.23 |
| CCn1c(=N)n(CC(O)COc2cccc(C)c2)c2ccccc21.Cl (stereo not shown) | -16 |
| O=C(c1ccc(F)cc1)C1CCN(Cc2ccc(F)cc2)CC1 | 2.51 |
| O=C(c1ccc(S(=O)(=O)c2cccc(Cl)c2)c([N+](=O)[O-])c1)N1CCN(Cc2ccccc2)CC1 | 15.8 |
| CC1=C(C(=O)Nc2cccc(C(=O)NCc3ccc(F)cc3)c2)SCCO1 | 15.3 |
| Cc1cccc(NC(=O)c2cc(NC(=O)c3ccccc3)ccc2N2CCCCC2)c1 | 3.79 |
| Cc1ccccc1OCC(O)CN1CCCCC1.Cl (stereo not shown) | 16.2 |
| CN(C(=O)c1ccc2c(c1)OCO2)C1CCCCC1 | 6.85 |
| CCC(CC)c1nnc(NC(=O)C23CC4CC(CC(NC(C)=O)(C4)C2)C3)s1 | 0.699 |
| CCN1CCN(C(=O)/C(=C/c2ccco2)NC(=O)c2ccccc2)CC1 | -57.1 |
| COC(=O)c1ccc(CN2CCC(n3nccc3NC(=O)C3CCCC3)CC2)cc1 | -26.7 |
| Cc1cc(OCCN2CCCC2)ccc1[N+](=O)[O-].O=C(O)C(=O)O | 7.94 |
| CN(C)c1ccc(CNc2nc(-c3ccccc3)nn2S(C)(=O)=O)cc1 | 14.6 |
| CCOC(=O)N1CCN(C(=O)c2ccc([N+](=O)[O-])cc2Cl)CC1 | 6.8 |
| Cc1ccc2cc(CN(CCN3CCCC3)C(=O)Nc3ccc(F)cc3)c(=O)[nH]c2c1C | -8.93 |
| O=C(NCCNC(=O)c1cc(OCC(F)(F)F)ccc1OCC(F)(F)F)Nc1ccccc1 | -15 |
| O=C(CCN1CCN(c2ccccc2)CC1)N/N=C/c1ccc([N+](=O)[O-])o1 | -58.5 |
| Cl.c1coc(CNc2nc(N3CCCCC3)nc3ccccc23)c1 | -80.8 |
| N=c1c(C(=O)NCC2CCCO2)cc2c(=O)n3ccccc3nc2n1Cc1cccnc1 (stereo not shown) | -34.7 |
| CN(CC1CCN(CCc2cccc(C(F)(F)F)c2)CC1)C(=O)c1ccc(F)cc1F | -35.9 |

| SMILES | hERG current change (%, negative = inhibition) at 1uM [%] |
| --- | --- |
| O=C(O)C(=O)O.O=[N+]([O-])c1cccc(OCCCN2CCC(Cc3ccccc3)CC2)c1 | -82.9 |
| OCCC1CN(Cc2cccn2-c2ncccn2)CCN1C1CCCC1 (stereo not shown) | 0.978 |
| CCN(C(=O)CSc1ncnc2c1cnn2-c1ccccc1)C1CCS(=O)(=O)C1 (stereo not shown) | 9.57 |
| CCc1ccc(Nc2ncc3c(n2)CC(c2ccco2)CC3=O)cc1 (stereo not shown) | 5.43 |
| COC(=O)c1sc(C(C)(C)C)cc1CS(=O)(=O)c1ccc(Cl)cc1 | 23.7 |
| Cn1nc(C(F)(F)F)cc1C(=O)O | 17.3 |
| Cc1ccc(S(=O)(=O)N2CCCCC2)cc1NC(=O)COC(=O)Cc1c(F)cccc1Cl | 14.5 |
| NC(=O)CSc1nnc(-c2ccccn2)n1N | 12.4 |
| O=C(c1ccc(-n2cccc2)cc1)N1CCN(Cc2ccccc2)CC1 | -59.9 |
| COCC1CCN(Cc2cn[nH]c2-c2ccc(OC)c(F)c2)C1 (stereo not shown) | 3.17 |
| COc1ccc(S(=O)(=O)N2CCN(C(=O)CN3C(=O)NC(C)(C)C3=O)CC2)cc1 | 14 |
| O=C(c1cc(Br)ccc1Cl)N1CCN(c2ccc(N3CCOCC3)nn2)CC1 | 5.71 |
| CCCN1CCC(=O)N([C@H](COc2ccccc2)c2ccccc2)CC1 | -76.5 |
| CC(C)c1ccc(C(=O)NCCCN2CCN(CCCNC(=O)c3ccc(C(C)C)cc3)CC2)cc1 | -86.4 |
| Cc1ccc(C(=O)Oc2ccc(Cl)c3cccnc23)cc1[N+](=O)[O-] | 15 |
| COc1ccccc1C(=O)Nc1ccnn1C1CCN(CCCc2ccccc2)CC1 | -88.1 |
| O=C1c2ccccc2C(=O)c2c1cccc2N1CCCC1 | 8.54 |
| CN(C)c1nc2ccccc2c(N)c1-c1ccccc1.O=C(O)C(=O)O | -39.7 |
| CCOC(=O)c1cnc2ccccc2c1NCc1ccco1 | -14.7 |
| O=C(/C=C/c1ccccc1)N1CCCN(C(=O)/C=C/c2ccccc2)CC1 | -44 |
| COc1ccc(C(CCNCc2ccc(N(C)C)cc2)c2ccccc2)cc1 (stereo not shown) | -56.4 |
| Cc1ccc(N2CCN(CC(O)COc3ccc([N+](=O)[O-])cc3)CC2)cc1 (stereo not shown) | -65.4 |

| SMILES | hERG current change (%, negative = inhibition) at 1uM [%] |
| --- | --- |
| O=C(N/C(=C/c1cccs1)C(=O)N1CCOCC1)c1cccs1 | 8.07 |
| O=C1CCCc2oc3c(cc(NS(=O)(=O)c4ccc5c6c(cccc46)C(=O)N5)c4ccccc43)c21 | -6.54 |
| CCN(CC)CCN(C(=O)c1ccc2c(c1)OCCO2)c1nc2cc3c(cc2s1)OCO3.Cl | -18.3 |
| Cc1c(C2N3CC4(C)CN2CC(C)(C3)C4=O)c2ccccc2n1C (stereo not shown) | -15.5 |
| CC(Oc1ccc(Cl)cc1)c1ccnc(N)n1 (stereo not shown) | 15.5 |
| O=C1CC2(CCN(C(=O)c3ccc(Br)cc3)CC2)Oc2ccccc21 | -30.8 |
| COc1c(/C=N/NC(=O)c2ccccc2O)c(CCN(C)C(C)=O)cc2c1OCO2 | 8.13 |
| CCCCCCn1c(SCCN2CCOCC2)nc2c1c(=O)[nH]c(=O)n2C | -64.1 |
| Cc1c(C(=O)O)c(-c2ccccc2)nn1-c1ccccc1 | 10.8 |
| Cc1[nH]c2ccccc2c1C(=O)CN1CCCC1 | 7.66 |
| O=C(Cc1csc(NC(=O)Nc2cccc(Cl)c2)n1)NCc1cccnc1 | -44.2 |
| Cc1oc(-c2ccc(Cl)cc2)nc1CN1CCC(C(=O)N2CCc3ccccc3C2)CC1 | -56.7 |
| COc1ccc(CN2CCOCCOCCN(Cc3ccc(OC)cc3)CCOCCOCC2)cc1 | -84.1 |
| CCOc1ccc(/C=N/N2C(C)CCCC2C)cc1 (stereo not shown) | 12 |
| CN(C)CCOc1ccc2c(c1)Sc1ccccc1CC2=O.Cl | -18.3 |
| COc1ccc(CCNC(=O)c2cc3c(=O)n4ccccc4nc3n(CCCN3CCOCC3)c2=N)cc1 | -88.9 |
| Cn1c(CSCc2ccc(F)cc2)n[nH]c1=S | 13.6 |
| COCCN(C(=O)CSc1nnc(-c2ccco2)n1C)c1c(N)n(CC(C)C)c(=O)[nH]c1=O | 8.54 |
| CC(C)CCNC(=O)c1c(N)n(Cc2ccc3c(c2)OCO3)c2nc3ccccc3nc12 | 11.9 |
| COCCn1c(=N)c(C(=O)NCCc2ccccc2)cc2c(=O)n3cccc(C)c3nc21 | -86.1 |
| CC(=O)NS(=O)(=O)c1ccc(NC(=O)C(Sc2ccccc2)c2ccccc2)cc1 (stereo not shown) | 7.09 |
| C[C@@H]1CC=C[C@H]2[C@H]1C(=O)N(Cc1ccccc1)[C@H]2c1ccc(-c2ccoc2)cc1F | 17.9 |

| SMILES | hERG current change (%, negative = inhibition) at 1uM [%] |
| --- | --- |
| O=C(COc1ccccc1Cl)N1CCN(c2ccc([N+](=O)[O-])c(N3CCCCC3)c2)CC1 | 0.717 |
| CCOc1ccc(NC(=O)CN(C)C(=O)c2ccc(-c3ccc(C(C)=O)cc3)o2)cc1OCC | 10.5 |
| CC(C)CC(=O)Nc1nnc(S(=O)(=O)N(C)Cc2ccco2)s1 | 21 |
| CCOC(=O)c1[nH]c2ccc(OC)cc2c1NC(=O)OC | 9.33 |
| OCCC1CN(C/C(Cl)=C/c2ccccc2)CCN1C1CCCC1 (stereo not shown) | -43.4 |
| Cc1ccc(CNC(=O)COC(=O)c2ccc(S(=O)(=O)N(C)C)cc2)cc1 | 17.8 |
| O=C(CN1CCN(c2ccccc2O)CC1)Nc1ccc([N+](=O)[O-])cc1Br | 7.54 |
| CCCCCCN1C2=NCCN2c2ccccc21.Cl | -82.3 |
| CCOCc1c(C(=O)NCc2ccccc2CN2CCCC2)oc2ccccc12 | -60.1 |
| COc1cc2c(cc1OC)C(C)N(CCc1ccc(Cl)cc1)CC2.O=C(O)/C=C\C(=O)O (stereo not shown) | -39.9 |
| CC(=O)OCCNc1cc(SC(C)C)c2nonc2c1[N+](=O)[O-] | 3.63 |
| c1ccc(CCCCN2C(Nc3ccccc3)=NC[C@@H]2Cc2ccccc2)cc1 | -39.7 |
| CC1CCC(C(C)C)C(OC(=O)C[n+]2cc(-c3ccc(Cl)cc3)n3c2CCC3)C1.[Cl-] (stereo not shown) | -25.6 |
| Cc1oc(-c2ccc(Cl)cc2)nc1CN1CCCC(C(=O)N2CCOCC2)C1 (stereo not shown) | -32.9 |
| CCn1cc(C(=O)NCCCOC)c(=O)c2cc(S(=O)(=O)N(C)C3CCCCC3)ccc21 | -2.67 |
| CC(=O)CC(c1ccccc1)c1c(O)c2ccccc2oc1=O.[Na] (stereo not shown) | 15.2 |
| CCN(C(=S)Nc1ccc(OC(F)F)cc1)C1CCCCC1 | -1.82 |
| O=C1C=C(NCC2CCCO2)C2(CCCCC2)O1 (stereo not shown) | 15.6 |
| COc1ccc(CCNC(=O)c2c(C)nc3ccccn23)cc1OC | -9.75 |
